Records with an inconclusive call do not appear. Calls of active or inactive are those of the source. Calls follow the shape of the dose curve; as a rule, active = well fitted cell-killing curve with a large enough effect; inconclusive = small, poorly fitted or top-dose-only effect, or effect the other way; inactive = flat fitted curve, though single readings scatter.
Test: MultiTox-Fluor Cytotoxicity Assay - LYMP1-001 - Dead Cells (AID 946);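 also: cells exposed to compound for 16 h; 0% = DMSO and 100% = tetraoctylammonium bromide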
Details: LYMP1-001 lymphoblastoid cells, dead-cell protease fluorescence; series mostly up to 92.2 µM; cytotoxicity (dead cells): at the top concentration
Source text: NIH Chemical Genomics Center [NCGC]
NIH Molecular Libraries Screening Centers Network [MLSCN]
National Institutes of Environmental Health Sciences [NIEHS]
National Toxicology Program [NTP]
We have developed a 1536-well cell-based assay for quantitative high throughput screening (qHTS) against a number of cell lines to determine in vitro cytotoxicity of small molecules. This particular assay uses a human lymphoblastoid cell line (LYMP1-001) purchased from Coriell Institute for Medical Research.
NCGC Assay Protocol Summary:
The MultiTox-Fluor Cytotoxicity Assay (Promega) is a homogeneous method to simultaneously measure the relative number of live and dead cells in culture by detecting changes in cell membrane integrity. There are two fluorogenic peptide substrates in the assay reagent. Viable cells are determined when the cell-permeant substrate (GF-AFC) enters the cell and is cleaved by protease from live cells resulting in liberated fluorophore. This live-cell protease activity restricted to viable cells is proportional to cell number. The dead cells are determined by using fluorogenic cell-impermeant peptide substrate (bis-AAF-R110) which cleaved by dead cell proteases leaking from damaged cell membrane.
Using the MultiTox-Fluor Cytotoxicity Assay, the relative number of dead cells was measured in the lymphoblastoid cell line with complete culture medium following compound treatment for 16 hours. The assay was performed in opaque black Kalypsys 1536-well plates. In the screen, tetraoctylammonium bromide was used as positive control. Library compounds were measured for their ability to cause acute toxicity in the cell line, as reflected by an increase in dead cell protease activity, in a concentration-dependent manner. Data were normalized to the controls for basal activity (DMSO only) and 100% stimulation (15 uM tetraoctylammonium bromide). AC50 values were determined from concentration-response data modeled with the standard Hill equation.
qHTS protocol for MultiTox-Fluor Cytotoxicity assay
[Step] [Parameter] [Value] [Description]
1. Reagent; 5 uL; 2500 lymphoblastoid cells/well
2. Time; 5 hr; 37 C incubation
4. Controls; 23 nL; Tetraoctylammonium bromide 6.4pM to 92 uM
5. Time; 16 hr; 37 C incubation
6. Reagent; 5 uL; MuliTox-Fluor Assay reagent
7. Time; 60 min; Room Temperature
8. Detection; dead-cell fluorescence (Ex/Em=485/520); EnVision plate reader
Keywords: cytotoxicity, lymphoblastoid cell line, fluorescence, NTPHTS, NTPHTS_NCGC, NIEHS, EPA, DSSTox, MLSMR, MLSCN, NIH Roadmap, qHTS, NCGC

SMILES	cytotoxicity (dead cells)
Cc1ccc(C)c(O)c1	-1.11% (inactive)
FC(F)(F)c1cccc(Cl)c1	2.32% (inactive)
Cc1ccc(C)c(N)c1	-10.6% (inactive)
CC(C)(C)OC=O	6% (inactive)
CC(C)c1ccccc1	2.12% (inactive)
CC=O	-15.3% (inactive)
CCCCCCCCCCCCOCC1CO1 (stereo not given)	-8.67% (inactive)
Nc1ccc([N+](=O)[O-])c(N)c1	7.7% (inactive)
Nc1nc(-c2ccccc2)cs1	6.75% (inactive)
Cc1cc(C)cc(N)c1	-16.1% (inactive)
Cc1ccco1	-1.43% (inactive)
CC(=O)CC(C)C	5.46% (inactive)
COc1cccc(N)c1	-1.92% (inactive)
CCCCCCO	8.21% (inactive)
ICCc1ccccc1	-19.3% (inactive)
ClC/C=C/CCl	1.2% (inactive)
CC/C=C/C#N	2.92% (inactive)
CCCCCO	4.21% (inactive)
O=C(O)c1ccc(Cl)cc1Cl	-11.7% (inactive)
O=C1C=CCCC1	-3.89% (inactive)

SMILES	cytotoxicity (dead cells)
CCOC(=O)OCC	-5.57% (inactive)
CC/C(C)=N/O	1.87% (inactive)
Nc1cc(Cl)c(N)c(Cl)c1	-24% (inactive)
O=C1CCC(=O)O1	-9.65% (inactive)
Nc1ccccc1S(=O)(=O)O	-11.2% (inactive)
C/C=C(/C)C#N	3.94% (inactive)
CC/C=C1/OC(=O)c2ccccc21	-18.6% (inactive)
CNc1ccc([N+](=O)[O-])cc1	6.38% (inactive)
Cc1ccc(C)cc1	5.62% (inactive)
CC1CCC2CC1C2(C)C (stereo not given)	-10.7% (inactive)
O=C1OC(=O)c2c(Br)c(Br)c(Br)c(Br)c21	-4.88% (inactive)
Cc1cc(C)cc(O)c1	-7.07% (inactive)
C=CC(=O)NC(C)C	-1.81% (inactive)
CC=C(Cl)Cl	-23.3% (inactive)
NC(=O)c1ccccc1[N+](=O)[O-]	-5.31% (inactive)
c1ccc2[nH]cnc2c1	-17% (inactive)
O=Cc1ccc(C(=O)O)cc1	4.25% (inactive)
O=Cc1c(Cl)cccc1Cl	-10.5% (inactive)
O=Cc1cccc(Br)c1	-15.3% (inactive)
CCCC(C)CO (stereo not given)	-3.4% (inactive)
